Compound activity as filed in PubChem BioAssay.
KB-V1 cytotox: kills drug-selected multidrug resistant KB-V1 cells; KB-V1 MDR cells viability, CellTiter-Glo, 72 h; Potency, µM (highest dose often 46.1 µM), usual class: cytotoxic; 3.4% of 400,000 active; AID 1347076; note: nearly all actives have a fitted effect of over 60% in size
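Luminescent ATP read-out (CellTiter-Glo, 10 min) measures survival of drug-selected KB-V1 MDR cells after 72 h, 37 degrees C compound exposure. Medium: phenol-red-free DMEM, 10% FBS. Values from fitted concentration-response curves.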
DT40 TDP1 CPT: growth inhibition of DT40 Tdp1-/-;hTDP1 cells with camptothecin (screen for TDP1 inhibitors); AID 686979; 12% of 420,000 active; Potency, µM (highest dose often 46.2 µM), actives largely listed as inhibitors; chicken DT40 Tdp1-/-;hTDP1 cells + 20 nM CPT, ATP luminescence, 48 h; note: nearly all actives have a fitted effect of over 55% in size
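Chicken DT40 Tdp1-/- cells complemented with human TDP1, 400 cells/well, exposed to compounds plus 20 nM camptothecin for at least 48 h at 37 C; viability read as ATP content by CellTiter-Glo luminescence.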
TDP1 cell noCPT: qHTS for Inhibitors of human tyrosyl-DNA phosphodiesterase 1 (TDP1): qHTS in cells in absence of CPT; Potency, µM (series often up to 46.2 µM), actives largely listed as inhibitors; 15% of 420,000 active; DT40 Tdp1-/- hTDP1 cells, no CPT, ATP luminescence, 48 h; note: nearly all actives have a fitted effect of over 55% in size
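A cellular qHTS used chicken DT40 cells lacking endogenous Tdp1 but carrying stably transfected human TDP1. Compounds were applied without camptothecin, and cell growth kinetics were judged by ATP-dependent luminescence after ≥48 hr.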
KB-3-1 cytotox: KB-3-1 parental cell cytotoxicity. KB-3-1 viability, CellTiter-Glo ATP luminescence, 72 h. Potency, µM (doses to about 46.1 µM), most hits filed as cytotoxic. 1.4% of 400,000 active. AID 1347075; note: nearly all actives have a fitted effect of over 60% in size
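Here the drug-naive KB-3-1 line serves as comparator for MDR sub-line selectivity; cells received compound titrations, 72 h at 37 °C, then CellTiter-Glo readout.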
HT1080-NT tox: kills 2HG-producing HT-1080-NT fibrosarcoma cells; HT-1080-NT fibrosarcoma viability, CellTiter-Glo ATP luminescence, 48 h; Potency, µM (top dose mostly 46.1 µM), hits mostly cytotoxic; 1.6% of 360,000 active; AID 686970;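 note: NT is the 2HG producing partner of a matched IDH1 knockdown line; nearly all actives have a fitted effect of over 55% in size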
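Viability by CellTiter-Glo luminescence after 48 h compound exposure at 37C of HT-1080-NT cells (750/well, RPMI, 5% FBS). % activity scaled between DMSO wells and medium-only wells, then curve-fitted and categorized by curve class.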
HT1080 IDH1KD tx: toxicity to HT-1080 IDH1 knockdown cells (counter line) | AID 686971 | HT-1080 IDH1 knockdown viability, ATP luminescence, 48 h | 2% of 360,000 active | Potency, µM (titrated, usually from 46.1 µM), hits mostly cytotoxic
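Knockdown cells (IDH1KD HT-1080) received compounds 2 h after plating at 750 cells/well and were kept 48 h at 37 °C in 5% FBS RPMI. A CellTiter-Glo luminescence read gave % activity for curve fitting.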
Each line names hits and unclear results; the compound was inactive in the other large screens. Most compounds without a hit are left out; they make up all but 19% or so of the library. Calls come from the whole dose curve; as a rule, active = well fitted curve in the direction sought with a large enough effect; inconclusive = small, poorly fitted or top-dose-only effect, or another doubt; inactive = no such curve, though single readings can be large; an effect the other way counts as inactive or inconclusive.

CCOC(=O)c1cccnc1SCC(=O)N(CC)c1cccc(C)c1	DT40 TDP1 CPT 23.1µM, TDP1 cell noCPT inconclusive
CCN(C(=O)COC(=O)/C=C/c1ccccc1Cl)c1c(N)n(Cc2ccccc2)c(=O)[nH]c1=O	DT40 TDP1 CPT inconclusive, TDP1 cell noCPT inconclusive
O=C1/C(=C/c2ccccc2)SC(=S)N1CC(=O)N1CCCCC1c1cccnc1 (configuration not stated)	DT40 TDP1 CPT 15µM, TDP1 cell noCPT 16µM
COc1ccc(OC)c2[nH]c(=O)c(CCNC(=O)c3ccc(S(=O)(=O)N(C)C)cc3)cc12	none
CSc1ncc(C(=O)Nc2cccnc2)c(C(F)(F)F)n1	none
CCc1ccc2[nH]c(=O)c(CN(Cc3cccnc3)Cc3nnnn3Cc3ccccc3)cc2c1	DT40 TDP1 CPT 11µM, TDP1 cell noCPT 20µM (no result: HT1080-NT tox, HT1080 IDH1KD tx)
CC[N+](CC)(CC)c1ccc(/C=C/c2ccnc3ccccc23)cc1	KB-V1 cytotox inconclusive, DT40 TDP1 CPT 0.398µM, TDP1 cell noCPT 0.316µM, KB-3-1 cytotox 0.581µM (no result: HT1080-NT tox, HT1080 IDH1KD tx)
Cc1cc(C)c(S(=O)(=O)NCC(c2ccco2)N2CCOCC2)c(C)c1 (configuration not stated)	DT40 TDP1 CPT inconclusive, TDP1 cell noCPT inconclusive (no result: HT1080-NT tox, HT1080 IDH1KD tx)
Cc1ccccc1C(=O)n1nc(-c2cccnc2)nc1NCc1ccc(F)cc1	DT40 TDP1 CPT inconclusive, TDP1 cell noCPT inconclusive (no result: HT1080-NT tox, HT1080 IDH1KD tx)
Brc1ccccc1-c1nnc(SCc2nc3ccccc3s2)o1	TDP1 cell noCPT inconclusive
Cc1c(C(=O)NCc2ccc3c(c2)OCCO3)sc(=O)n1Cc1ccccc1F	KB-V1 cytotox inconclusive, DT40 TDP1 CPT inconclusive, TDP1 cell noCPT inconclusive
COc1ccccc1NC(=O)N(Cc1ccco1)Cc1cc2ccc(C)c(C)c2[nH]c1=O	KB-V1 cytotox 5.8µM, DT40 TDP1 CPT 3.66µM, TDP1 cell noCPT 4.11µM, KB-3-1 cytotox 5.8µM, HT1080-NT tox 3.66µM, HT1080 IDH1KD tx 2.59µM
Nc1ccc(N=Nc2ccccc2)c2cccnc12	none
O=C1NC(=O)/C(=C/c2cccc([N+](=O)[O-])c2)N1	KB-3-1 cytotox inconclusive
c1ccc(C[C@H]2CN=C(Nc3ccccc3)N2CCCC2CCCCC2)cc1	DT40 TDP1 CPT inconclusive, TDP1 cell noCPT 16µM
Nc1sc(-c2ccccc2)cc1C(=O)NCCc1ccc(Cl)cc1	KB-V1 cytotox inconclusive, DT40 TDP1 CPT 23.1µM, TDP1 cell noCPT 16.4µM
O=C(C1CCCN(S(=O)(=O)c2cccc3nsnc23)C1)N1CCN(c2ccccc2)CC1 (configuration not stated)	DT40 TDP1 CPT 16µM, TDP1 cell noCPT 21µM, KB-3-1 cytotox inconclusive (no result: HT1080-NT tox, HT1080 IDH1KD tx)
Cn1c(SCC(=O)NNC(=O)Cc2ccccc2)nc2ccccc2c1=O	DT40 TDP1 CPT 21µM, TDP1 cell noCPT 13µM
N/C(=N\OC(=O)/C=C/c1ccccc1)c1ccccc1	none
COc1cccc(C(=O)NCCc2csc(-c3cccc(F)c3)n2)c1OC	DT40 TDP1 CPT inconclusive, TDP1 cell noCPT inconclusive (no result: HT1080-NT tox, HT1080 IDH1KD tx)
COc1ccc(NC(=O)C(NS(=O)(=O)c2ccc3c(c2)CCCC(=O)N3)C(C)C)c(OC)c1 (configuration not stated)	none (no result: HT1080-NT tox, HT1080 IDH1KD tx)
O=C(CN(c1cccc(Br)c1)S(=O)(=O)c1ccccc1)N1CCc2ccccc2C1	DT40 TDP1 CPT 14.6µM, TDP1 cell noCPT 14.6µM (no result: HT1080-NT tox, HT1080 IDH1KD tx)
CN(CCc1ccc(Cl)c(Cl)c1)CCN1CCCC1	DT40 TDP1 CPT 8.2µM, TDP1 cell noCPT 24µM (no result: KB-V1 cytotox, KB-3-1 cytotox, HT1080-NT tox, HT1080 IDH1KD tx)
